From PubChem
Hits are enriched below; roughly 3.6% of the tested compounds scored in any of these assays.
Rango release inh – prevents RanGTP from dissociating the Rango-importin beta complex; Biochemical FRET Rango-importin beta, RanGTP-induced dissociation; Potency, µM (series often up to 46.1 µM), inactives show top-dose activity change, negative = inhibition; 340,000 compounds, 0.071% hits; calls by dose curve; further: potency means the concentration at half of the fitted maximal effect; % of control where 0% means no effect; nearly all actives have a fitted effect of over 45% in size
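Rango FRET biosensor (snurportin-1 IBB flanked by N-terminal EYFP and C-terminal CFP10) at 0.1 uM, with 0.25 uM importin beta in PBS, 1mM DTT, 0.02% Tween-20, 0.1% BSA. 0.6 uM Ran, 2mM GTP and 0.2 uM RCC1 were then added for 45 min at room temperature. Inhibition read as loss of FRET rise.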
PI5P4Ka inh – inhibitors of human PI5P4K alpha. PI5P4Kalpha enzyme, ADP-Glo luminescence, 60 min; hits give low values. P48426. max response, %. AID 652105. 330,000 compounds, 1.2% hits; active means max response of -50% or lower; inconclusive means between -30% and -50%; inactive means -30% or higher; further: value at the top dose of about 77 µM; on the % scale 0 is the no-effect control and ±100 the full control effect
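Quantitative HTS of the MLSMR library against PI5P4Kalpha with substrate. ATP added last at 5 microM final; room temperature, 60 minutes. Remaining ATP depleted, ADP converted and read as luminescence.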
PLK1 PBD inh – PLK1 (human) polo-box domain binding inhibition. P53350. Plk1 PBD binding of FITC phosphopeptide, fluorescence polarization. Potency, µM, for inactives: max response, negative = inhibition, actives largely listed as inhibitors. 360,000 compounds, 2.8% hits; further: potency means the concentration at half of the fitted maximal effect; series mostly up to about 57 µM; on the % scale 0 is the no-effect control and ±100 the full control effect; nearly all actives have a fitted effect of over 65% in size
VDR inh – vitamin D3 receptor (human) inhibition. AID 504847. VDR-SRC2-3 peptide fluorescence polarization, 2 h. 400,000 compounds, 0.93% hits. P11473. Potency, µM, for the others: max response, negative = inhibition, most hits filed as inhibitors; further: potency means the concentration at half of the fitted maximal effect; on the % scale 0 is the no-effect control and ±100 the full control effect
Target sequence (P11473 whole entry, looked up): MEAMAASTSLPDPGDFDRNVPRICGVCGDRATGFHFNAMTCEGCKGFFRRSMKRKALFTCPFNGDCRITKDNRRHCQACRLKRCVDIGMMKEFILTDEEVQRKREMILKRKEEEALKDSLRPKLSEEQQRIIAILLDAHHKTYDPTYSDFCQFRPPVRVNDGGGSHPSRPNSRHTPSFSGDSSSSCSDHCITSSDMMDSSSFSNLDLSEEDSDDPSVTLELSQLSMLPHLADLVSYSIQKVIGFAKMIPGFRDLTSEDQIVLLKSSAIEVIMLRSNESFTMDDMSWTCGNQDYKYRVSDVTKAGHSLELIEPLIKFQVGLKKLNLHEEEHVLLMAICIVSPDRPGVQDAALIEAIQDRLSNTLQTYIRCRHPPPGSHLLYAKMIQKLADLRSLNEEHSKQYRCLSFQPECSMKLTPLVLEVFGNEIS
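Reagent solutions, kept cold and dark, are dispensed first; compounds are then pinned in at 23 nl, plates briefly spun, and incubated 2 h at ambient temperature. Inhibition of VDR–SRC2-3 peptide binding is read by fluorescence polarization.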
GCN5L2 inh – inhibitors of human GCN5L2 histone acetyltransferase. GCN5L2 HAT assay, ThioGlo1 CoA-SH fluorescence. Potency, µM (top dose mostly 58.9 µM), for inactives: at the top dose activity change, negative = inhibition, actives largely listed as inhibitors. 390,000 compounds, 0.21% hits; further: potency means the concentration at half of the fitted maximal effect; on the % scale 0 is the no-effect control and ±100 the full control effect
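Enzyme at 20nM final was mixed with library compounds for 15 min at room temperature. Peptide H3(1-25) at 75uM, acetyl-CoA at 70uM and ThioGlo1 at 50uM were then added. Plates were read immediately and after 20 min (Ex340nm/Em540nm).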
Rango complex inh – prevents formation of the Rango-importin beta complex; Q14974; Rango CFP/YFP FRET sensor + importin beta, 45 min; 340,000 compounds, 0.031% hits; AID 540263; Potency, µM (doses to about 92.2 µM), for the others: at the highest dose inhibition of complex formation; calls by dose curve;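 further: potency means the concentration at half of the fitted maximal effect; 0% = DMSO wells and 100% = buffer wells lacking importin beta; nearly all actives have a fitted effect of over 15% in size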
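FRET biosensor Rango (snurportin 1 IBB between N-terminal EYFP and C-terminal Cerulean), 50 nM in PBS/1 mM DTT/0.02% Tween-20/0.1% BSA, preincubated 5 min RT with compound; 0.125 microM importin beta added, 45 min RT, CFP/YFP FRET ratio read.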
Numbers without * were called inactive; ? = inconclusive; nt = no result shown. Unless noted, the call rests on the fitted dose curve; in most records, active means well fitted curve in the direction sought with a large enough effect; inconclusive means small, poorly fitted or top-dose-only effect, or another doubt; inactive means no such curve, though single readings can be large; an effect the other way counts as inactive or inconclusive.

SMILES | Rango release inh | PI5P4Ka inh | PLK1 PBD inh | VDR inh | GCN5L2 inh | Rango complex inh
CN(C)c1ncnc2ccc(-c3ccoc3)cc12 | nt | nt | nt | ? | -13% | nt
N#CCCn1cc(C(=O)Nc2ccc(C(=O)O)cc2)c(-c2cccs2)n1 | -5% | ? | 6µM* | ? | -2% | -2%
CCS(=O)(=O)Nc1ccc(Cc2ccncc2)cc1 | -10% | -5 | 30µM* | -1% | -1% | 5%
CC(=O)Nc1ccc(NC(=O)c2nc(S(=O)(=O)Cc3cccc(C)c3)ncc2Cl)cc1 | -9% | -6 | 13µM* | ? | 3% | -1%
Cc1cccc(/C=N/n2c(C3CCCCC3)n[nH]c2=S)c1 | 8% | 3 | 27µM* | ? | -3% | 3%
O=C(NC(C(=O)O)c1ccccc1)c1ccccc1 (stereo unspecified) | -3% | 0 | -1% | 1% | -6% | 1%
Cc1nc(-c2ccccn2)nc(SCC(=O)c2ccccc2)c1Cl | 11% | 2 | ? | -12% | -8% | 0%
O=C1C(=Cc2cn(-c3ccccc3)nc2-c2ccc(OCc3ccccc3)cc2)SC(=S)N1CCS(=O)(=O)O | nt | -65* | ? | nt | nt | nt
O=C1c2ccccc2-c2onc3ccc(NCc4ccco4)c1c23 | ? | -20 | 3.4µM* | ? | -4% | ?
S=C(Cc1ccccc1)NCCc1ccccc1 | 21% | 0 | -27% | -8% | -6% | -2%
Cc1ccc(S(=O)(=O)Nc2c(C(=O)O)[nH]c3ccccc23)c(C)c1 | 31% | -12 | 27µM* | -22% | -1% | -1%
Cc1ccc(S(=O)(=O)N2CCN(c3nc(-c4cccs4)nc4ncccc34)CC2)cc1 | nt | nt | nt | -12% | nt | nt
S=c1[nH]c(-c2ccccc2)cs1 | -2% | -70* | 21µM* | ? | -30% | 1%
COc1cc(/C=C2\CC/C(=C\c3cc(OC)c(O)c(OC)c3)C2=O)cc(OC)c1O | ? | ? | 4.7µM* | -14% | -11% | ?
CC(OC(=O)c1cc(O)c2ccccc2c1O)C(=O)Nc1ccc(C(N)=O)cc1 (stereo unspecified) | 11% | -25 | 6.7µM* | ? | -2% | -4%
O=S(=O)(c1ccc2ncccc2c1)N1CCN(c2nc(-c3cccs3)nc3ccccc23)CC1 | nt | nt | nt | -8% | nt | nt
Cc1ccc(NC(=O)CN2C(=O)S/C(=C\c3cccn3-c3cccc(C(=O)O)c3)C2=O)c(C)c1 | -4% | ? | 24µM* | -10% | -14% | 0%
COc1ccc(C(=S)N2CCOCC2)cc1OC(=O)c1ccc(C)cc1 | 1% | -1 | -16% | 7% | -6% | 3%
Nc1nc(SCC(=O)c2cccc([N+](=O)[O-])c2)n[nH]1 | -8% | 5 | ? | ? | -4% | -1%
COc1ccccc1NC(=O)CC1Nc2ccccc2NC1=O (stereo unspecified) | 12µM* | -9 | 1% | -5% | -25% | ?
O=C(Cn1nc(C(F)(F)F)c2c1CCCC2)Nc1ccc(Br)cc1 | nt | nt | nt | -5% | -12% | nt
CC1=C(C#N)c2nc(N)c(C#N)c(C)c2/C1=C\c1ccc(-c2ccccc2C(=O)O)o1 | -17% | -72* | 27µM* | 8% | ? | ?
COc1ccc(-c2nc(SCC(=O)NC(C)CCc3ccccc3)n[nH]2)cc1 (stereo unspecified) | nt | nt | nt | -1% | 1% | nt
CCOc1cc(C(=S)N2CCOCC2)ccc1OC | 5% | nt | 24µM* | -1% | -7% | -3%
Oc1ccc(NCc2ccccc2OCc2ccccc2Cl)cc1 | nt | nt | nt | ? | -3% | nt
COc1ccc(C(=S)N2CCOCC2)cc1OC(=O)c1ccccc1 | 2% | -1 | 27µM* | -10% | -15% | 0%
CCOC(=O)c1ccccc1NC(=O)N1CCN(Cc2cc(=O)n3nc(-c4ccccc4)sc3n2)CC1 | nt | nt | nt | 10% | 4% | nt
O=C(CSc1nccn1-c1ccc(F)cc1)Nc1ccc(OC(F)(F)F)cc1 | nt | nt | nt | 1% | -21% | nt
